# Compound activity: PubChem, National Center for Advancing Translational Sciences (NCATS)
# DT40 TDP1 CPT: qHTS for Inhibitors of human tyrosyl-DNA phosphodiesterase 1 (TDP1): qHTS in cells in presence of CPT | chicken DT40 Tdp1-/-;hTDP1 cells + 20 nM CPT, ATP luminescence, 48 h | Potency, µM (highest dose often 46.2 µM), hits mostly inhibitors | 420,000 compounds, 12% hits | AID 686979, 2013; also: nearly all actives have a fitted effect of over 55% in size
#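 Chicken DT40 Tdp1-/- cells stably complemented with human TDP1 were seeded at 400 cells/well in medium containing 20 nM camptothecin, exposed to pin-transferred compounds, and grown at 37 °C for at least 48 hr. Viability was read as ATP luminescence.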
# TDP1 cell noCPT: qHTS for Inhibitors of human tyrosyl-DNA phosphodiesterase 1 (TDP1): qHTS in cells in absence of CPT; DT40 Tdp1-/- hTDP1 cells, no CPT, ATP luminescence, 48 h; Potency, µM (highest dose often 46.2 µM), hits mostly inhibitors; 420,000 compounds, 15% hits; also: nearly all actives have a fitted effect of over 55% in size
#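 Growth kinetics read by CellTiter-Glo luminescence after ≥48 hr at 37 °C. Cells: DT40 Tdp1-/- stably carrying human TDP1, 400 per well, compound exposure in the absence of CPT (DMSO vehicle).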
# TDP1 inh: qHTS Assay for Inhibitors of Tyrosyl-DNA Phosphodiesterase (TDP1) | Tyrosyl-DNA phosphodiesterase 1 (Homo sapiens), Q9NUW8 | recombinant TDP1, AlphaScreen DNA substrate cleavage | Potency, µM (highest dose often 130 µM), hits mostly inhibitors | 350,000 compounds, 0.28% hits; also: nearly all actives have a fitted effect of over 40% in size
# Target sequence (Q9NUW8 whole entry, looked up): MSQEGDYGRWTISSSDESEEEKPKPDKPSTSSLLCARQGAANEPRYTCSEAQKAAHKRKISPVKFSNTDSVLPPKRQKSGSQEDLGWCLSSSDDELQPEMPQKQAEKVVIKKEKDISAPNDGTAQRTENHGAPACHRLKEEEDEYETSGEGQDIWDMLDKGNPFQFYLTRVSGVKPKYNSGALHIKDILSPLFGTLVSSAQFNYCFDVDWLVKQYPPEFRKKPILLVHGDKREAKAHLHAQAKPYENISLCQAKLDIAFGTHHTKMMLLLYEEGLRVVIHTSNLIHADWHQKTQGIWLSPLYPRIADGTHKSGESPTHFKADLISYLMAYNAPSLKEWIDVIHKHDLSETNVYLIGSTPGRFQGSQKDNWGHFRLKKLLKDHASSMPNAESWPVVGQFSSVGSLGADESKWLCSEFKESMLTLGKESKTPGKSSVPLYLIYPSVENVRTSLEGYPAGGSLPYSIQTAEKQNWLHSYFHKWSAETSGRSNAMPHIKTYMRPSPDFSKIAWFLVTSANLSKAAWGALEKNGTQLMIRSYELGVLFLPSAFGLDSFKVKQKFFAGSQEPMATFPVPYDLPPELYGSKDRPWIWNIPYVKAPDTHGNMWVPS
#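 Recombinant E. coli-expressed Tdp1 (1 nM) preincubated with compound 15 min at RT, then 5'-biotin/3'-phosphotyrosine-FITC DNA substrate (15 nM) added for 5 min. AlphaScreen beads (10 ug/ml) added, 10 min RT; tyrosine-FITC cleavage read as signal loss.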
# TGFb inhibitor: qHTS for Inhibitors of TGF-b. AID 588855, 2011. HepG2 CAGA-GFP TGF-b/SMAD3 reporter, GFP fluorescence, 18 h; TGF-beta stimulated, 500 pg/mL final. Potency, µM (highest dose often 46.1 µM), usual class: inhibitors. 410,000 compounds, 1.2% hits; also: nearly all actives have a fitted effect of over 65% in size
#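 TGF-beta reporter screen: HEPG2 CAGA-GFP, 1% FBS, 500 pg/mL TGF-beta final, 18 h; per-cell GFP summed per well; curves fitted and categorized by class.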
# IL-1B inflam inh: qHTS for Inhibitors of Inflammasome Signaling: IL-1-beta AlphaLISA Primary Screen; THP-1 LPS/ATP IL-1B secretion, AlphaLISA, 16 h; active compounds read low; activity change, % at 57.5 µM; 360,000 compounds, 4.7% hits; AID 743279, 2014; in the data active = activity change below about -50%; inconclusive = mostly about -30% to -49%
#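 Secreted IL-1B measured by AlphaLISA bead assay after 16 h compound exposure of THP-1 cells; compounds (final up to 57.5 uM) added 1 h before LPS (250 ng/mL) and ATP (1.25 mM) stimulation; lower signal means less secretion.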
# HepG2 tox: qHTS for Inhibitors of TGF-b: Cytotox Counterscreen | HepG2 CAGA-GFP viability, ATP luminescence, 18 h | Potency, µM (highest dose often 46.1 µM), hits mostly cytotoxic | 410,000 compounds, 0.76% hits
#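 HepG2 CAGA-GFP cells (1000/well, DMEM with 1% FBS) received compound, then TGF-beta at 500 pg/mL final, and were incubated 18 hours at 37 degrees C. Viability was read by CellTiter-Glo luminescence. Media-only wells were set as complete cell-killing and DMSO as no toxicity.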
# Hits are given with their value; . = inactive; ? = inconclusive; / = no result given; ! = not active in a repeat; [ ] = dose if it differs, or a comment. Sampled rows, rich in hits. Any-hit rate of the full collection: about 18%. Unless noted, calls follow the shape of the dose curve; as a rule, active = well fitted curve in the direction sought with a large enough effect; inconclusive = small, poorly fitted or top-dose-only effect, or another doubt; inactive = no such curve, though single readings can be large; an effect the other way counts as inactive or inconclusive.
SMILES,DT40 TDP1 CPT,TDP1 cell noCPT,TDP1 inh,TGFb inhibitor,IL-1B inflam inh,HepG2 tox
O=C(c1cccc(C(F)(F)F)c1)N1CCc2c([nH]c3ccccc23)C1C(F)(F)F (stereo unspecified),?,?,.,?,-83,.
NC(=O)c1cc(Br)cc2c3c([nH]c12)CCCC3,18.4µM,23.1µM,.,.,-80.6,.
COc1ccc(OC)c(N=C2SCCCN2C(=O)c2ccc(N3C(=O)CCC3=O)cc2)c1,/,/,.,/,/,/
Cc1cccc(NC(=S)NC2CC3CCCC(C2)N3Cc2ccccc2)c1C (stereo unspecified),16µM,?,.,?,.,.
CCCCCn1nc(C(=O)OCC(=O)c2c(N)n(C)c(=O)n(C)c2=O)c2ccccc2c1=O,?,21µM,.,.,-53,.
Cc1nc2ccccc2c(=O)n1/N=C/c1c(O)ccc2ccccc12,?,18.4µM,.,.,.,.
CCC(=O)N(CCC(c1ccco1)C(C)C)Cc1ccccc1 (stereo unspecified),?,?,.,.,.,.
CC(C(=O)NCCC1=CCCCC1)c1ccc([N+](=O)[O-])cc1 (stereo unspecified),?,16.4µM,.,.,.,.
COc1cccc(OC)c1/C(O)=C(\C#N)c1nc2ccccc2[nH]1,?,13µM,.,.,.,.
CCOc1ccc(-n2cc(-c3ccccc3)c3c(=S)nc[nH]c32)cc1,15µM,?,.,?,.,.
Cc1nc(CSc2n[nH]c(=O)n2-c2cccc(F)c2)cs1,.,.,.,.,.,.
CCCCC1(COC(=O)CCC(=O)O)C(=O)N(c2ccccc2)N(c2ccccc2)C1=O,0.0023µM!,?,.,.,.,.
CC1Cc2ccccc2N1C(=O)CCS(=O)(=O)c1cccs1 (stereo unspecified),.,.,.,.,.,.
COc1ccc(NC(=O)C2(C)Cc3c(-c4ccccc4)ccnc3O2)cn1 (stereo unspecified),5.8µM,6.51µM,/,.,.,.
Cc1ccc(NC=C(S(=O)(=O)c2ccccc2)S(=O)(=O)c2ccccc2)c(C)c1,?,21µM,.,.,.,.
CCCSc1ccc2nc(-c3ccccc3)cn2c1,18.4µM,16.4µM,.,?,.,.
O=C(NCc1ccc(OC(F)(F)F)cc1)c1cccc2c1C(=O)c1ccc(N3CCCC3)cc1S2(=O)=O,.,18µM,.,.,.,.
COc1cccc(-c2nc(CCl)cs2)c1,21µM,?,.,.,?,.
O=C(CN1C(=O)COc2ccccc21)N(Cc1ccccc1)Cc1ccccn1,.,.,.,.,.,.
CCc1cccc(NC(=O)CCC(=O)N2CCSc3ccccc32)c1,?,?,.,?,.,.
CCn1c(/C=C/c2ccccc2[N+](=O)[O-])nc2ccccc2c1=O,?,?,.,.,.,.
NCCCC[C@H](N)C(=O)O,.,.,/,/,/,/
O=C(COc1ccccc1[N+](=O)[O-])Nc1cccc(S(=O)(=O)NC2=NCCCCC2)c1,?,?,/,.,.,.
Cc1ccc(S(=O)(=O)NC(C(=O)N2CCN(S(=O)(=O)c3cccc(F)c3)CC2)C(C)C)cc1 (stereo unspecified),.,.,.,.,.,.
CC(O)(c1cccc(F)c1)c1nc(-c2cccc(C(=O)O)c2)cs1 (stereo unspecified),.,.,/,.,.,.
SMILES,DT40 TDP1 CPT,TDP1 cell noCPT,TDP1 inh,TGFb inhibitor,IL-1B inflam inh,HepG2 tox
CSc1cccc(NC(=O)CN(c2cccc(C)c2)S(C)(=O)=O)c1,18µM,?,.,.,.,.
COC(=O)c1ccccc1C(=O)N1CCc2c(cnc(C)c2CNC(=O)c2ccccc2F)C1,.[9.04 µM],.,/,/,/,/
O=C(NCc1cc(Cl)cc(Cl)c1)c1csc([C@@H]2O[C@H](CO)[C@H](O)[C@H](O)[C@H]2O)n1,.,.,/,.,.,.
CCOc1ccc(S(=O)(=O)Nc2nc3ccccc3nc2Cl)cc1,?,21µM,/,?,.,.
COc1ccc(C/C(N)=N/n2cnnc2)cc1Cl,.,.,.,.,.,.
COCCN(C(=O)COC(=O)/C=C/c1ccc(Cl)c(Cl)c1)c1c(N)n(Cc2ccccc2)c(=O)[nH]c1=O,16µM,18µM,/,.,.,.
Cn1c(SCC(=O)Nc2cccnc2Cl)nc2ccccc21,.,.,.,.,.,.
CNc1c(Br)cc(C(O)C2=CCc3ccccc32)cc1Br (stereo unspecified),8.9µM,4.5µM,/,.,/,.
COc1ccc(-c2csc(C(C)(O)c3cccc(F)c3)n2)cc1OC (stereo unspecified),23µM,15µM,/,.,.,.
CCc1cc2c(=O)c(-c3nc4ccccc4n3C)coc2c(CN2CCCC(C)C2)c1O (stereo unspecified),?,9.2µM,/,.,.,.
COC(=O)c1c(NC(=O)Cc2cccs2)sc2c1CCC(C)C2 (stereo unspecified),?,?,.,.,-83,.
O=S(=O)(Nc1ccc(F)cc1)N1CCOCC1,.,.,.,.,.,.
COc1ccc(C2C(=O)N(C3CCC(C)CC3)CC(=O)N2Cc2ccc(C)cc2)cc1OC (stereo unspecified),?,?,.,.,/,.
CC1(C(=O)Nc2ccc(F)c(Cl)c2)Cc2c(-c3ccccc3)ccnc2O1 (stereo unspecified),?,?,/,?,.,.
COC(=O)c1c(OCc2ccccn2)cc(=O)n2c1CCN(C(=O)c1cc(C(C)C)nn1C)CC2,.,.,/,/,/,/
Cn1nc(-c2ccc(Cl)cc2)c2cc(C(=O)N3CCCC3)sc21,18.4µM,23.1µM,.,.,.,.
COc1ccccc1CNC(=O)Nc1ccc2c(c1)N(C)C(=O)c1ccccc1S2,?,?,.,?,/,.
COc1ccc(/C=C/C(=O)OCC(=O)Nc2cccc(S(=O)(=O)NC3=NCCCCC3)c2)cc1,.,.,.,.,-70,.
Cc1cccc(NC(=S)NC2CCCCCC2)c1C,21µM,10µM,.,.,.,.
COCCCn1c(C)cc(C(=O)CN2c3cccc4cccc(c34)S2(=O)=O)c1C,29µM,16µM,.,.,?,.
O=S(=O)(NCCN1CCOCC1)c1cc(Cl)c(Cl)cc1Cl,.,.,.,.,.,.
CC(=O)c1c(C)[nH]c(C(=O)OCC(=O)Nc2sc3c(c2C#N)CCC(C)C3)c1C (stereo unspecified),?,23µM,/,.,.,.
CCn1cc(CN2CCCC(CNC(=O)COc3ccccc3OC)C2)c(C)n1 (stereo unspecified),.,.,.,.,.,.
NC(N)=NCC1COC2(CCCCC2)O1 (stereo unspecified),.,.,/,/,/,/
